In the supplement of paper PMC9588786:
± gives the standard deviation of the averaged measurements.

Test system: HT-1080
Experiment: relative cell viability with RSL3 co-treatment (fraction of control); higher = stronger protection from RSL3-induced ferroptosis (higher viability)
Conditions: 10 µM
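Also: viability read as CCK-8 absorbance at 450 nm in cells co-exposed to the GPX4 inhibitor RSL3, relative to a 0.01% DMSO vehicle control.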

| SMILES | relative cell viability |
| --- | --- |
| Cn1cc(C2=C(c3cn(C4CCN(Cc5ccccn5)CC4)c4ccccc34)C(=O)NC2=O)c2ccccc21 | 0.807 ± 0.061 |
| C/C(O)=C(\C#N)C(=O)Nc1cc(Br)ccc1Br | 0.54 ± 0.085 |
| CC(C)(C)c1cc(C=C(C#N)C#N)cc(Br)c1O | 0.473 ± 0.015 |
| CCN1CCN(C(=O)Cc2ccc(Nc3ncc(F)c(Nc4ccc(C(=O)Nc5ccccc5Cl)cc4)n3)cc2)CC1 [Aurora A Inhibitor I] | 0.473 ± 0.13 |
| O=c1[nH]c2ccc(Cl)cc2c(N[C@@H]2CN3CCC2CC3)c1-c1nc2ccccc2[nH]1 | 0.63 ± 0.046 |
| COc1ccc(N(C(=O)Oc2c(C)cccc2C)c2ccnc(Nc3ccc(N4CCN(C)CC4)cc3)n2)c(OC)c1 | 0.8133 ± 0.0058 |
| Cc1ccccc1-n1c(Cn2ncc3c(N)ncnc32)nc2cccc(C)c2c1=O | 0.727 ± 0.049 |
| CC(C)(C)c1cc(C=C(C#N)C#N)cc(C(C)(C)C)c1O [Tyrphostin 9] | 0.413 ± 0.021 |
| COc1ccc2c(c1)/C(=C/c1cnc[nH]1)C(=O)N2 | 0.797 ± 0.011 |
